Screening data (PubChem)
AddAB inh: less growth of phage-infected E. coli with AddAB. inhibition, % at 11.9 µM. AID 435030. E. coli expressing H. pylori AddAB, absorbance growth. 0.29% of 330,000 active; in the data active means inhibition above about 12%;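 further: 0% = vehicle wells of infected cells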
E coli growth-1: inhibitors of Escherichia coli growth. OD600, 23 h; stronger effect = lower value. OD600 absorbance (test concentration not listed). 0.21% of 330,000 active. AID 1053175;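 active means OD600 absorbance below the run mean of sample wells minus 3.6 SD, in any replicate, cut at about 0.56 in these data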
Tat export inh: inhibitors of E. coli Tat protein transport. E. coli MC4100 TorA-mCherry Tat export, fluorescence. inhibition, % at 10 µM. 0.036% of 340,000 active. AID 488895;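 active means mean replicate inhibition at least 50% and at least half of replicates individually reaching 50%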;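 further: exported cargo escapes ClpAP degradation while cytoplasmic cargo is degraded and loses fluorescence; 0% = median of neutral control wells and 100% = median of NaSCN control wells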
phage Ecoli inh: E. coli growth loss with phage present; growth absorbance; inhibition, % at 11.9 µM; 0.26% of 360,000 active; AID 651602; in the data active means inhibition above about 11%
E coli growth-2: counter-screen for AddAB inhibitors: E. coli growth inhibition | E. coli V3065 growth, OD600 absorbance, 18 h | AID 449728 | inhibition, % at 11.9 µM | 0.27% of 330,000 active;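 active means inhibition above the campaign's mean inhibition across all tested compounds plus 3 SD, cut at about 9.9% in these data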;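 further: uninfected addAB+ strain grown without phage in ampicillin broth; 0% = DMSO wells and 100% = ciprofloxacin 0.95 µg/ml wells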
* = called active by the depositor; x = no result shown. Only some compounds are listed: those with a hit (about 0.5% of all), similar ones and a draw of the others.

SMILES	AddAB inh	E coli growth-1	Tat export inh	phage Ecoli inh	E coli growth-2
CC(O)C1CNC(=O)C(=O)N1CC1(c2ccccc2)CC1 (stereo not drawn)	x	0.656	x	x	x
Cc1ccc(/C=N/NC(=O)c2nnn(-c3nonc3N)c2CNc2ccccc2)cc1	2.7	x	-6.3	2.4	-0.8
CCN(CC)c1ccc(C(=C2C=CC(=[N+](CC)CC)C=C2)c2ccc(N(CC)CC)cc2)cc1	x	0.893	51.3*	-0.8	x
Cn1nnnc1SCC1=C(C(=O)O)N2C(=O)C(NC(=O)Cn3nc(C(F)F)cc3C3CC3)C2SC1 (stereo not drawn)	0.0	0.487*	-2.3	9.3	1.9
O=C(OC[C@H]1O[C@@H](OC(=O)c2cc(O)c(O)c(OC(=O)c3cc(O)c(O)c(O)c3)c2)[C@H](OC(=O)c2cc(O)c(O)c(OC(=O)c3cc(O)c(O)c(O)c3)c2)[C@@H](OC(=O)c2cc(O)c(O)c(OC(=O)c3cc(O)c(O)c(O)c3)c2)[C@@H]1OC(=O)c1cc(O)c(O)c(OC(=O)c2cc(O)c(O)c(O)c2)c1)c1cc(O)c(O)c(OC(=O)c2cc(O)c(O)c(O)c2)c1	27.6*	x	x	x	30.2*
COCCn1c(SCC(=O)NCc2ccc3c(c2)OCO3)nnc1-c1c[nH]c2ccccc12	1.0	0.793	-0.9	92.8*	0.6
O=C(CC1CC=CCCCC(=O)OC(c2ccccc2)CNC1=O)NCCO (stereo not drawn)	x	0.692	x	x	x
CC1CC1C(=O)Nc1nc(-c2ccc(Cl)s2)cs1 (stereo not drawn)	2.8	0.713	3.0	10.3	1.4
Cc1cc([N+](=O)[O-])ccc1NC(=O)Nc1ccc(F)cc1F	3.0	0.51*	0.4	4.1	4.9
C=CCNC(=S)NN=C(C)c1ccccn1	x	0.528*	x	x	x
CCN(CC)c1ccc(C(=O)NNC(=O)CCl)cc1	-1.3	x	5.7	0.4	2.0
CC(NC(=O)OCc1ccccc1)c1nnc(C(Cc2ccccc2)NC(=O)OC(C)(C)C)o1 (stereo not drawn)	x	0.67	x	x	x
C/C(C=NNc1nc2ccccc2[nH]1)=C\c1ccccc1	x	0.509*	x	x	x
Clc1cc2cccnc2c2ncccc12	-3.6	0.527*	-6.3	-0.6	-4.7
Cc1ccc(Nc2c(-c3ccccn3)nc3cc(C)ccn23)cc1	3.4	0.396*	4.6	6.8	-0.7
NC(=O)SCC(=O)Nc1ccc(Cl)cc1	2.6	0.534*	-1.6	-0.2	5.8
C=C(C)C(=O)N1CC2(CC(c3cccc(NC(=O)C(C)=CC)c3)=NO2)CC1C(N)=O (stereo not drawn)	x	0.618	x	x	x
CC(C)CCN1C(Nc2ccccc2)=NCC1CC(C)C (stereo not drawn)	x	0.695	x	x	x
CCCn1c(=O)c(C(=O)NCCc2ccc(OC)c(OC)c2)c(O)c2ccccc21	x	0.665	4.8	2.7	x
Cc1c(C)c2cccnc2c2ncccc12	47.2*	0.253*	0.5	x	47.2*
CCOc1ccc(NC(=O)Nc2cc(OCC(F)(F)F)cc(OCC(F)(F)F)c2)cc1	2.0	0.699	7.0	2.0	-1.4
CSc1nc2cc(Oc3cccc(Cl)c3Cl)c(Cl)cc2[nH]1	1.1	0.461*	-19.0	3.2	4.8
O=[N+]([O-])c1ccc(N=Nc2c(Cl)cc(O)cc2Cl)cc1	-0.3	0.403*	-4.8	0.6	0.5
CCCC(CN1CCCC1CN1C(N)=NCC1Cc1ccccc1)N1CC(C(C)CC)N(CCc2ccc(Cl)c(Cl)c2)C1=N (stereo not drawn)	x	0.338*	x	x	x
CCCCCOc1ccc(Br)cc1CSC(=N)N	x	0.48*	-8.3	7.4	x
SMILES	AddAB inh	E coli growth-1	Tat export inh	phage Ecoli inh	E coli growth-2
C=C(C)C1CCC(C)=C1CC(C)(C)C=Nn1cnnc1 (stereo not drawn)	x	0.691	x	x	x
Cc1ccc(S(=O)(=O)NN=Cc2ccc([N+](=O)[O-])o2)cc1	x	0.472*	x	x	x
CC(=NNC(=O)c1ccccn1)c1ccc(Cl)cc1	x	0.683	x	x	x
CN(C)S(=O)(=O)c1ccc(NC(=O)c2ccc(Br)o2)cc1	6.7	0.639	-1.2	x	9.8*
CC(CCC1CC(C)OC1=O)=NNC(N)=S (stereo not drawn)	x	0.704	x	x	x
COC(=O)c1ccc(C=NOCC(=O)Nc2cc(F)ccc2F)cc1	x	0.526*	x	x	x
Cc1cc(N=Nc2ccccc2C(=O)O)c(C)c(C)c1O	7.0	0.725	-0.8	1.5	10.0*
CCN1CC2C3C(=O)N(C)C(=O)C3[C@](Cc3ccccc3)(C1=O)N2C(=O)c1ccc(Cl)c(Cl)c1 (stereo partly drawn)	x	0.676	x	x	x
Cc1nnsc1C(=O)NNc1c(Cl)cccc1Cl	5.4	0.476*	5.7	3.1	2.2
O=C1NCCOc2ccccc21	x	x	x	4.3	x
Cc1ccc2c(c1)N(C)/C(=C/c1cccc[n+]1C)S2	1.5	0.527*	0.4	-0.1	-2.1
Cc1ccc(C(=O)NN=Cc2ccc([N+](=O)[O-])o2)cn1	x	0.438*	x	x	x
CCN(CC)S(=O)(=O)c1cccc(NC(=O)CC2CCCC2)c1	1.7	0.702	24.7	1.1	0.9
CCN1CCN(C(=O)NC(C(=O)NC2C(=O)N3C(C(=O)O)=C(CSc4nnnn4C)CSC23)c2ccc(O)cc2)C(=O)C1=O (stereo not drawn)	x	0.061*	x	x	x
Cc1ccc(NC(=O)Nc2ncccc2C)cc1	3.8	0.709	9.6	3.9	2.2
COc1ccccc1NC(c1cccnc1)c1ccc2cccnc2c1O (stereo not drawn)	6.4	0.738	-0.6	7.5	-3.0
O=[N+]([O-])c1ccc(C=Nc2cccc3ccccc23)s1	-1.2	0.51*	4.3	x	-0.6
CCN1CCN(C(=O)C=Cc2ccccc2[N+](=O)[O-])CC1	x	0.686	x	x	x
COc1ccc(C)cc1NC(=O)CSc1ccc(-c2ccccn2)nn1	5.6	0.654	2.4	9.0	4.1
CCOc1cc(C=NNC(=O)c2cccs2)cc([N+](=O)[O-])c1O	x	0.639	x	x	x
NC(=S)N/N=C/c1ccccc1O	2.6	x	2.9	2.0	1.6
Nc1nc(=S)c2ncn(C3CCCCC3)c2[nH]1	x	0.683	-7.7	1.6	x
CON=C(C(=O)NC1C(=O)N2C(C(=O)O)=C(COC(C)=O)CSC12)c1csc(N)n1 (stereo not drawn)	x	0.063*	x	x	x
COC(=O)C1=C(C(=O)OC)C2N(Cc3ccccc3)c3ccccc3[C@@]23CC(CO)N(C(=O)NC2CCCC2)C3=N1 (stereo partly drawn)	x	0.686	x	x	x
Cc1ccc(-c2cc(C(=O)NN=C/C=C/c3ccco3)c3ccccc3n2)cc1C	x	0.731	x	x	x
SMILES	AddAB inh	E coli growth-1	Tat export inh	phage Ecoli inh	E coli growth-2
Oc1ccc(C=NNC(=S)Nc2cccnc2)cc1	x	0.667	x	x	x
Cc1cccc(C(N)=NOC(=O)c2ccco2)c1	x	0.701	x	x	x
O=C(Nc1ccc(OC(F)(F)F)cc1)Nc1cccc([N+](=O)[O-])c1	8.7	0.395*	-23.4	10.2	9.3
Cc1ccc(NC(=O)Nc2ccno2)cc1	2.3	0.449*	x	6.6	2.1
CCN(N=O)C(Cc1ccccc1)CN(N=O)C(Cc1ccccc1)CN(C)N=O (stereo not drawn)	x	0.684	x	x	x
O=C(NN=Cc1ccc2c(c1)OCO2)c1cc(-c2ccncc2)nc2ccccc12	x	0.691	x	x	x
Nc1c(Cl)ncnc1NN=Cc1ccccn1	x	0.444*	x	x	x
Cc1cc(C)c(S(=O)(=O)NN=Cc2ccc([N+](=O)[O-])o2)c(C)c1	x	0.506*	x	x	x
O=c1[nH]cnc2c1ncn2C1OC(CO)C(O)C1O (stereo not drawn)	x	0.674	0.5	3.0	x
CCCCCCCCCCCCCCCCn1cc[n+](CC(C)=O)c1	x	0.0635*	32.3	x	x
Cc1nc(C)c(C(=O)Nc2cccc(Cl)c2)o1	1.4	0.645	9.3	2.4	-1.8
CCOC(=O)c1cccc(NC(=S)N2CCN(c3ncc4c(=O)c(C(=O)O)cn(CC)c4n3)CC2)c1	6.6	0.684	9.1	4.7	5.7
C/C(C=NNC(=O)C(O)c1ccccc1)=C\c1ccccc1 (stereo not drawn)	x	0.687	x	x	x
